The values that follow come from PubChem BioAssay (NCATS).

Inconclusive results are not listed. Activity calls are given as the source filed them. Calls follow the shape of the dose curve; as a rule, active = well fitted curve in the direction sought with a large enough effect in the signal ratio; inconclusive = small, poorly fitted or top-dose-only effect, or a change in a side signal; inactive = no such curve, though single readings can be large or run the other way; the % refers to the signal ratio.

In this assay the target is Tumor necrosis factor (Homo sapiens) (UniProt P01375). Description: qHTS assay to identify small molecules that stimulate Tumor Necrosis Factor-alpha (TNF-alpha) secretion (AID 651757). The note with it: Human cells, HTRF 665/615 ratio; series mostly up to 92.2 µM. The source says: National Center for Advancing Translational Sciences [NCATS]
Tumor necrosis factor (Homo sapiens), sequence (P01375 whole entry, looked up): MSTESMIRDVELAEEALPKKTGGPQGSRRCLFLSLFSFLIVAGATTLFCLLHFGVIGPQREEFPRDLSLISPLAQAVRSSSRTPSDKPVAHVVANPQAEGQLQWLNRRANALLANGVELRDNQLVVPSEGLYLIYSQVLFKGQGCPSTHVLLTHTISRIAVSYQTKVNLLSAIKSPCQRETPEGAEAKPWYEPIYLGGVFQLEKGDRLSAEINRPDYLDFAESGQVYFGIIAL
NIH Chemical Genomics Center [NCGC]
National Institutes of Environmental Health Sciences [NIEHS]
National Toxicology Program [NTP]
Tumor Necrosis Factor-alpha (TNF-alpha), a secreted cytokine, plays an important role in inflammatory diseases and immune disorders. TNF-alpha, a 17 kDa cytokine, is mainly secreted by activated macrophages and monocytes in response to several inflammatory and immunological stimuli. To study the effect of environmental chemicals on TNF-alpha secretion, a homogeneous TNF-alpha assay was developed using Time Resolved fluorescence (HTRF) technology based on Time Resolved Fluorescent Resonance Energy Transfer (TR-FRET) (Leister et al., Current Chemical Genomics, 5:21-29, 2011). This assay allows measuring TNF-alpha secreted from the cells in a 1536-well plate format.
THP-1 cells were dispensed at 3000 cells/5ul/well in 1536-well white solid plates. After addition of 23 nl of compound, positive controls and DMSO only, the assay plates were incubated at 37 C for 17 hrs, followed by addition of 5 uLof mixture of cryptate labeled and XL665 labeled anti-TNF-alpha antibodies. After the assay plates were incubated at room temperature for 3 hr, the plates were measured by an EnVision plate reader.
On the technique in general: Quantitative high-throughput screening tests each substance at several concentrations.
Turning to `C=C[C@H]1CN2CC[C@H]1C[C@@H]2[C@@H](O)c1ccnc2ccc(OC)cc12`, the outcome was inactive.

As for `CCOc1ccccc1C(N)=O`, the outcome was inactive. Take `OC[C@H]1O[C@@H]2O[C@H]3[C@H](O)[C@@H](O)[C@@H](O[C@H]4[C@H](O)[C@@H](O)[C@@H](O[C@H]5[C@H](O)[C@@H](O)[C@@H](O[C@H]6[C@H](O)[C@@H](O)[C@@H](O[C@H]7[C@H](O)[C@@H](O)[C@@H](O[C@H]8[C@H](O)[C@@H](O)[C@@H](O[C@H]1[C@H](O)[C@H]2O)O[C@@H]8CO)O[C@@H]7CO)O[C@@H]6CO)O[C@@H]5CO)O[C@@H]4CO)O[C@@H]3CO`: the outcome was inactive. The entry for `C/C=C/c1ccc(O)c(OC)c1` is “inactive”; for `CCCN(CCC)S(=O)(=O)c1ccc(C(=O)O)cc1` it is “inactive”. The entry for `CCCCC(CC)COC(=O)c1ccc(N(C)C)cc1` (stereo unspecified) is “inactive”.

Turning to `Oc1ccc(Cl)cc1Cc1cc(Cl)ccc1O`, the result was inactive. Take `CCOc1ccc(NC(C)=O)cc1`: the result was inactive. Next, `NC(=O)c1ccccc1O`: “inactive”. Next, `COc1ccc(C(=O)c2ccccc2)c(O)c1`: “inactive”; `COc1ccc(C(Cl)=C(c2ccc(OC)cc2)c2ccc(OC)cc2)cc1`: “inactive”.
